The results in this text go back to PubChem BioAssay (NCI).

This is part of a sample that, as a whole, favours compounds with a hit. Of some 83,000 tested, about 20% had one in any assay.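 Step 1: grow cells in 96-well plates. Step 2: add test compound at a single concentration. Step 3: incubate 48 h. Step 4: record percent growth.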 A number with no mark means an inactive call. Activity calls are given as the source filed them. The calls were made as follows: active = growth percent below 10; inactive = the rest.

The assay relates to NCI-H23 lung. In words: NCI-60 one-dose screen, 48 h (100 = growth as untreated, 0 = no growth, -100 = all killed). The conditions noted are these: 10 µM.
As to `COc1cccc(-c2ccnc(/N=C(\N)Nc3ccc(S(=O)(=O)Nc4nc(C)cc(C)n4)cc3)n2)c1`, the growth is 98.2%.
To `O/N=C(\CSc1nnc(-c2c[nH]c3ccccc23)n1-c1ccccc1)c1ccc(Cl)cc1` belongs 47.3%; to `COC(=O)c1c(C(=O)OC)c2n(c1C)[C@@H]([C@@H](C)[C@H]1CC[C@H]3[C@@H]4CCC5=CC(=O)CC[C@]5(C)[C@H]4CC[C@]13C)SC2`, 25%.
To `Cc1ccc(-c2cc(C(=O)N=Nc3c(O)[nH]c4ccc(Br)cc34)c3ccccc3n2)cc1` belongs 51.2%.
To `COc1ccc(-c2c(N)c(=O)n(C)c3ccccc23)cc1` belongs 67.7%; to `O=c1cc(-c2ccccc2)oc2cc(OCCCNCc3ccccc3)cc(O)c12`, -91% (active); to `COc1cccc2nc(Nc3cccc(NC(=O)c4ccc(CN5CCCN(C)CC5)c(C(F)(F)F)c4)c3)ccc12`, -97.9% (active).
Consider `COc1ccc(-c2cc(-c3cc(C(=O)c4ccc(Br)cc4)n4ccc(C)cc34)nc(N)c2C#N)cc1`, for which the growth is 63.1%.
To `O=C1CCC(N2Cc3c(NCc4ccc(-c5ccccc5)cc4)cccc3C2=O)C(=O)N1` (configuration not stated) belongs 72.9%; to `COc1ccc(CN2[C@@H](C(=O)NCc3ccc(C(=O)NO)cc3)Cc3c([nH]c4ccccc34)[C@@H]2C2CC2)cc1`, 21.3%; to `CCOC(=O)c1c(CSc2ccccc2)n(C)c2cc(CN(C)C)c(O)c(CN(C)C)c12`, 33.8%.
To `CCOC(=O)CNC(=O)CN(Cc1ccccc1)C(=O)[C@@]1(C)CCC[C@]2(C)[C@H]3C[C@H]4C(C(C)C)=C[C@]3(CC[C@H]21)[C@@H]1C(=O)OC(=O)[C@@H]14` belongs 46.6%.
